Measured values: PubChem BioAssay AID1745856 (National Center for Advancing Translational Sciences (NCATS), 2022)
Out of some 120,000 compounds screened, about 270 (0.23%) were called active. Where a call stands in place of a potency, no number is given. About 5% were inconclusive and are not listed. Calls follow the shape of the full dose curve. This excerpt belongs to a sample that is enriched for actives.
Potency is read from the fitted curve at half-maximal effect.

Assay: Primary qHTS Assay for Foot and Mouth Disease Virus Antivirals against NCGC Sytravon and CBC Compound Libraries: Firefly Luciferase Signal; also: nearly all actives have a fitted effect of over 60% in size
Details: FMDV antiviral cell assay; series mostly up to 57.5 µM
In the case of `O=C(NCc1cccnc1)C(F)(F)C(F)(F)C(F)(F)F`, the Potency is reported as “inactive”. In the case of `O=C(NCc1ccccn1)C1c2ccccc2C(=O)N(C2CCCC2)C12CCCC2` (centres undefined), the Potency is reported as “inactive”. In the case of `Clc1ccc(CNc2n[nH]c(-c3ccco3)n2)c(Cl)c1`, the Potency is reported as “inactive”. With `O=C(NC12CC3CC(CC(C3)C1)C2)C1CCCO1` (centres undefined) the Potency was “inactive”. In the case of `Fc1ccc(N=Cc2cccc(Oc3ccccc3)c2)c(F)c1F`, the Potency is reported as “inactive”. For `Cc1cc(-c2ccc(C)c(S(=O)(=O)N3c4ccccc4CC3C)c2)on1` (centres undefined), the Potency was 14.1 µM (active). In the case of `CCOc1cc(-c2nnc(SCC(=O)NC3CCCCC3)nc2-c2ccc(OC)c(OCC)c2)ccc1OC`, the Potency is reported as “inactive”. In the case of `O=C(c1ccn(COc2ccccc2)n1)N1CCN(Cc2ccc(Cl)c(Cl)c2)CC1`, the Potency is reported as “inactive”. With `CCN1CCCC1CNC(=O)c1cccc2c(=O)c(C)c(-c3ccccc3)oc12` (centres undefined) the Potency was “inactive”. In the case of `COC(=O)c1c(C)[nH]c(C(=O)N2CCCCCC2c2ccc(OC)cc2)c1C` (centres undefined), the Potency is reported as “inactive”. For `COc1ccccc1Nc1cc(C(=O)NCCCN(C)C2CCCCC2)c2ccccc2n1`, the Potency was 28.2 µM (active). In the case of `Cc1ccc(-c2nc(CC(=O)NCc3ccc(Cl)cc3)cs2)o1`, the Potency is reported as “inactive”. For `CC(C)(C)c1ccc(-c2nnc(-c3ccc(Br)o3)o2)cc1`, the Potency was “inactive”. In the case of `COc1ccc(Cl)cc1NC(=O)COC(=O)c1nn(C)c(=O)c2ccccc12`, the Potency is reported as “inactive”. With `CCCc1cc(=O)oc2cc(OCC(=O)NCc3ccc(S(N)(=O)=O)cc3)ccc12` the Potency was “inactive”. In the case of `COc1ccc(-c2nc(CSCC(=O)NC3CCCCCC3)c(C)o2)cc1OC`, the Potency is reported as 14.1 µM (active). For `COc1cccc(NC(=O)CCCc2nc(C(C)C)no2)c1`, the Potency was “inactive”. For `COc1ccc(-c2cc(C(F)(F)F)nc(S(=O)(=O)CCC(=O)NCc3ccccc3)n2)cc1`, the Potency was “inactive”. With `Cc1ccc(NC(=O)COC(=O)c2ccc(C3Nc4ccccc4S(=O)(=O)N3)cc2)cc1` (centres undefined) the Potency was “inactive”. In the case of `Cc1ccc(-c2csc3c2NC(=O)CC3c2ccc(C)cc2)cc1` (centres undefined), the Potency is reported as “inactive”. For `COc1nc2ccccc2nc1N1CCC(C(=O)NCc2ccccc2)CC1`, the Potency was “inactive”. In the case of `O=C(/C=C/c1ccc(Cl)cc1)OC1CCCCC1=O` (centres undefined), the Potency is reported as “inactive”. In the case of `COc1ccc(NC(=O)COC(=O)c2nn(C)c(=O)c3ccccc23)cc1Cl`, the Potency is reported as “inactive”. For `COc1ccc(C2CC(=O)Nc3c2c(=O)nc2c(C)cccn32)cc1OC` (centres undefined), the Potency was “inactive”. For `CCOc1cc(-c2nnc(SCC(=O)NC3CCCC3)nc2-c2ccc(OC)c(OCC)c2)ccc1OC`, the Potency was “inactive”. With `Cn1ccnc1C(NC(=O)Cc1ccsc1)c1ccccc1F` (centres undefined) the Potency was “inactive”. For `Cn1c(=O)[nH]c(=O)c2c1nc(NC1CCCCC1)n2CCCc1ccccc1`, the Potency was “inactive”. In the case of `CC(C)c1cccc(NC(=O)Cc2c[nH]c3ccccc23)c1`, the Potency is reported as “inactive”. With `C=C(C)C#CC(Cc1ccccc1)NCC1CC1` (centres undefined) the Potency was “inactive”.
